About 500 (0.54%) of roughly 93,000 compounds were called active.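 Rule for the calls: active = primary inhibition of 50% or more at 10 µM, then 40% or more on retest; inactive = the rest.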 What follows is part of a selection rich in actives, with near analogues and random picks from the rest.
Biological target: Integrin beta-2 (Homo sapiens) + Integrin alpha-M (Homo sapiens) (UniProt P05107+P11215)
Experiment: inhibitors of CD11b/CD18 adhesion to fibrinogen, primary screen, K562 cells, luminescence (AID 1497)
Conditions: ATPlite luminescence, at 10 µM, hits give high values, Mn2+ added to activate the integrin

Integrin beta-2 (Homo sapiens) + Integrin alpha-M (Homo sapiens), sequence (P05107 whole entry, looked up, other chains not shown): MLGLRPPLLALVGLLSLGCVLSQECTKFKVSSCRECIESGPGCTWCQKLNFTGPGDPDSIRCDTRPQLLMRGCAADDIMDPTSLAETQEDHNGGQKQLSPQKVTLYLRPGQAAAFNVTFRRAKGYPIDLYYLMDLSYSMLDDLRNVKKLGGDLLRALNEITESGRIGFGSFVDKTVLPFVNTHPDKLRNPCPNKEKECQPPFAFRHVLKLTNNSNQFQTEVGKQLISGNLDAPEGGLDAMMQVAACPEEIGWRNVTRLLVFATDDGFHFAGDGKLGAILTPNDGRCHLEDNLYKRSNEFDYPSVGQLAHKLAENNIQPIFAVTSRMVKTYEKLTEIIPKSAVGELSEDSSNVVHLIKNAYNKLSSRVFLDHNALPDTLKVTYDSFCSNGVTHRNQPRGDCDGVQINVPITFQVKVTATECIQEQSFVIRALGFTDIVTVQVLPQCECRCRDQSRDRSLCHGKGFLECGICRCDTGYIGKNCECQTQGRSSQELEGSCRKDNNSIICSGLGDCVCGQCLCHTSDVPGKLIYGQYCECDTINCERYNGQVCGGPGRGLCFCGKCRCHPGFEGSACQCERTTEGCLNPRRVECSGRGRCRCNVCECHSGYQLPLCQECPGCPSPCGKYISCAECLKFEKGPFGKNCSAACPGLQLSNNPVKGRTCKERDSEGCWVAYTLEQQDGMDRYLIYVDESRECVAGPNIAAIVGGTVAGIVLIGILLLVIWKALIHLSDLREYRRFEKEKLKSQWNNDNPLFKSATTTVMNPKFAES

Compound | inhibition
Cc1ccc(NC(=O)CC2C(=O)N(Cc3ccccc3)C(=S)N2NC(=O)c2cccc(F)c2)c(C)c1 (stereo not drawn) | 1.5% (inactive)
FC(F)Oc1ccccc1NC(=S)Nc1cccc(Cl)c1Cl | 64.3% (inactive)
CN(C)S(=O)(=O)c1cccc(NC(=S)N/N=C/C(=O)c2ccccc2)c1 | 14% (inactive)
CC(C)(C)NC(=O)COC(=O)c1cc(Br)ccc1Cl | 12.8% (inactive)
COc1ccc([N+](=O)[O-])cc1NC(=O)C(C)OC(=O)C1c2ccccc2Oc2ccccc21 (stereo not drawn) | 26.5% (inactive)
Cc1ccc(N/N=C2\COC(C)(C)CC2=O)cc1 | 4.6% (inactive)
Cc1ccc(C2CC(=O)NC(SCC(=O)OCc3ccccc3)=C2C#N)o1 (stereo not drawn) | 29.9% (inactive)
COCCn1c(=NC(=O)c2ccccc2[N+](=O)[O-])sc2cc(S(C)(=O)=O)ccc21 | 25.4% (inactive)
CCOC(=O)/C(C#N)=C/c1ccc(N2CCN(Cc3ccccc3)CC2)cc1 | 82.1% (inactive)
CCCn1c(C)cc(/C=C(\C#N)C(=O)OCC(=O)Nc2cc(OC)c(OC)c(OC)c2)c1C | 5.7% (inactive)
CCOc1ccc(/C=N/OCC(=O)NCc2cccs2)cc1 | 9% (inactive)
CCCOC(=O)c1c(NC(=O)c2cnn3c2NC(c2ccccc2)CC3C(F)(F)F)sc2c1CCCC2 (stereo not drawn) | -9.3% (inactive)
C/C(=C/C(=O)N1CCN(C)CC1)C(=O)O | -9.1% (inactive)
Cc1nn(-c2ccccc2)c(C)c1/C=C/C(=O)OC(C)C(N)=O (stereo not drawn) | -9.1% (inactive)
Cc1cc(SCC(=O)NCCN2C(=O)CSC2=O)nc2ccccc12 | 13% (inactive)
CCc1c(C)sc(NC(=O)/C=C/c2ccc3c(c2)OCO3)c1C(=O)OC | -6.4% (inactive)
CCC(=O)NC(Nc1nc2ccc(C)cc2s1)(C(=O)OC)C(F)(F)F (stereo not drawn) | -4.9% (inactive)
COc1ccc(C(CC(=O)Nc2ccc(C)cc2)NC(=O)C(F)(F)F)cc1 (stereo not drawn) | -24.1% (inactive)
COc1ccc(-c2csc(NC(=O)CCCc3cccs3)n2)cc1 | 6.2% (inactive)
Cc1ccc(NC(=O)c2sc3nc(N)c(C#N)cc3c2N)cc1 | 10.7% (inactive)

Compound | inhibition
COc1ccccc1OCCC(=O)OCC(=O)NCc1ccccc1 | 5% (inactive)
Cc1ccc(/C=N/NC(=O)CNC(=O)COc2ccccc2)o1 | -10.5% (inactive)
CCCc1ccc(-c2c(C)sc(NC(=O)c3ccnn3C)c2C#N)cc1 | 62.4% (active)
Cc1nc(NC(=O)c2cccc(Cl)c2)sc1-c1csc(Nc2cccc(Cl)c2)n1 | -4% (inactive)
O=C(Nc1nnc(C2COc3ccccc3O2)o1)c1ccc(F)cc1 (stereo not drawn) | -27.3% (inactive)
O=[N+]([O-])c1ccc(N2CCN(S(=O)(=O)c3ccccc3)CC2)cc1N1CCc2ccccc2C1 | -22.4% (inactive)
COc1ccc(NC(=O)CC2C(=O)OCC3CCCCN32)cc1Cl (stereo not drawn) | -8.3% (inactive)
CCCCC1N2CC3([N+](=O)[O-])CN1CC([N+](=O)[O-])(C2)C3(C)C (stereo not drawn) | -3.2% (inactive)
CC1(c2cccc([N+](=O)[O-])c2)CC(C)(C)N(C(=O)c2ccccc2)c2ccccc21 (stereo not drawn) | 12.3% (inactive)
CC(C)(C)n1nnnc1C(c1ccc(F)cc1)N1CCN(Cc2ccc3c(c2)OCO3)CC1 (stereo not drawn) | -11.6% (inactive)
Cc1ccc(C)c(NC(=S)NCC(c2cccnc2)N2CCOCC2)c1 (stereo not drawn) | -16.8% (inactive)
COCCOCCn1cnc2ccccc21 | 2.3% (inactive)
Cc1cc(C)c(NC(=O)c2oc3ccccc3c2COc2ccccc2)c(C)c1 | -5.4% (inactive)
Cc1c(Cl)cccc1NC(=O)Nc1ccc(C(=O)N2CCCC2)cc1 | 9.6% (inactive)
Cc1cccc(-n2c(C)cc(/C=N\NC(=O)c3cccs3)c2C)c1 | 37.3% (inactive)
Cc1[nH]n(-c2cccc(Cl)c2)c(=O)c1-c1ccc(Cl)cc1 | 94.7% (active)
COC(=O)N/N=C/c1ccc(-c2ccc(Cl)c(Cl)c2)o1 | 9.8% (inactive)
CC(Sc1nc2cc(Cl)ccc2s1)C(=O)Nc1ccc2c(c1)OCO2 (stereo not drawn) | 82.9% (inactive)
Cn1c(CN2CCOCC2)nc2cc(NC(=O)c3ccc(Cl)cc3)ccc21 | 87.2% (active)
Cc1nc(C)c(-c2csc(NCCc3ccccc3)n2)s1 | 89.8% (active)

Compound | inhibition
Cc1ccc(S(=O)(=O)Nc2ccc3ncccc3c2)cc1 | 75.1% (active)
CC(C)(C)OC(=O)N/N=C/c1ccc(C(=O)O)cc1 | -1.8% (inactive)
CCCn1c(N)c(C(=O)CSc2nnc(-c3cccnc3)n2-c2ccc(C)cc2C)c(=O)[nH]c1=O | -8.1% (inactive)
N#C/C(=C/c1cccc([N+](=O)[O-])c1)c1nnc2n1CCCCC2 | 2.5% (inactive)
CCCN1CNC(=S)N(CCc2ccccc2)C1 | -28.3% (inactive)
CCOc1ccc(S(=O)(=O)N/N=C(\C)c2ccc(Cl)c(Cl)c2Cl)cc1 | 8.2% (inactive)
COC(=O)C(NC(=O)c1ccc(OC)cc1)(Nc1ncc(S(=O)(=O)c2ccc([N+](=O)[O-])cc2)s1)C(F)(F)F (stereo not drawn) | 47.7% (inactive)
CCCOc1cc(C)c(S(=O)(=O)n2nnc3ccccc32)cc1C | 2.3% (inactive)
CCOC(=O)c1cnc2ccc(F)cc2c1Nc1ccc2c(c1)OCCO2 | 2.6% (inactive)
COc1cccc(N(C(=O)C2COc3ccccc3O2)C(C(=O)NC2CCCCC2)c2ccc(O)cc2)c1 (stereo not drawn) | -5% (inactive)
CCCCCCCCC(=O)NCCOc1ccccc1 | 2.8% (inactive)
Cc1cc([N+](=O)[O-])ccc1NC(=O)C1CCCO1 (stereo not drawn) | 24.2% (inactive)
Cc1ccc(C)c(NC(CC(=O)c2ccccc2)C(=O)OCC(=O)c2cccs2)c1 (stereo not drawn) | 2.1% (inactive)
COC(=O)c1cc(Cl)c(NC(=O)c2ccco2)cc1OC | -6% (inactive)
Cc1nnc(NC(=O)Cn2c(=O)sc3ccccc32)s1 | -2.7% (inactive)
CC(C)COP(=O)(c1ccc(N(C)C)cc1)C(Nc1ccccc1)c1cccnc1 (stereo not drawn) | -5.3% (inactive)
COc1ccc(C(=O)Nc2ccccc2C(=O)N/N=C/c2ccccc2OC)cc1 | 65.1% (active)
COc1ccc(OC)c(/C=C/C(=O)OCC(=O)Nc2ccc3c(c2)OCCO3)c1 | 24.4% (inactive)

Source: PubChem BioAssay AID1497 (Sanford-Burnham Center for Chemical Genomics, 2009)
